# Data published in the supplement of paper PMC4466140.
# How the values were obtained:
# Assay in all cases: SPOT peptide array binding signal intensity (averaged, normalized) (arbitrary units (background-subtracted, floor 0; scale differs between SH3 domains)); higher = stronger binding of the SH3 domain to the peptide
# [1] = molecular target: AgAbp1
# Summary of the method: (§1)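 GST-fused SH3 domains, from four yeast species, were produced in E. coli BL21(DE3) and captured on glutathione Sepharose. Membranes of cellulose carrying synthetic 15-mer peptides, in which cysteines had been replaced by serines, were exposed to each domain at 10 μg/ml overnight at 4°C in TBS-based blocking buffer. After anti-GST antibody, an HRP anti-mouse secondary and luminol, spots were imaged and quantified using Genespotter. Binding signal is normalized and background-subtracted spot intensity, averaged over replicates, in arbitrary units that differ between domains.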
# [2] = molecular target: AgBbc1
# Summary of the method: as §1
# [3] = molecular target: AgBem1-D1
# Summary of the method: as §1
# [4] = molecular target: AgBzz1-D1
# Summary of the method: as §1
# [5] = molecular target: AgBzz1-D2
# Summary of the method: as §1
# [6] = molecular target: AgCyk3
# Summary of the method: as §1
# [7] = molecular target: AgFus1
# Summary of the method: as §1
# [8] = molecular target: AgHof1
# Summary of the method: as §1
# [9] = molecular target: AgHse1
# Summary of the method: as §1
# [10] = molecular target: AgLsb1
# Summary of the method: as §1
# [11] = molecular target: AgLsb4
# Summary of the method: as §1
# [12] = molecular target: AgMyo5
# Summary of the method: as §1
# [13] = molecular target: AgNbp2
# Summary of the method: as §1
# [14] = molecular target: AgRvs167
# Summary of the method: as §1
# [15] = molecular target: AgSho1
# Summary of the method: as §1
# [16] = molecular target: AgSla1-D1-D2
# Summary of the method: as §1
# [17] = molecular target: AgSla1-D3
# Summary of the method: as §1
# [18] = molecular target: CaAbp1-D1
# Summary of the method: as §1
# [19] = molecular target: CaAbp1-D2
# Summary of the method: as §1
# [20] = molecular target: CaBbc1
# Summary of the method: as §1
# [21] = molecular target: CaBem1-D1
# Summary of the method: as §1
# [22] = molecular target: CaBzz1-D1
# Summary of the method: as §1
# [23] = molecular target: CaBzz1-D2
# Summary of the method: as §1
# [24] = molecular target: CaCyk3
# Summary of the method: as §1
# [25] = molecular target: CaFus1
# Summary of the method: as §1
# [26] = molecular target: CaHof1
# Summary of the method: as §1
# [27] = molecular target: CaHse1
# Summary of the method: as §1
# [28] = molecular target: CaLsb1
# Summary of the method: as §1
# [29] = molecular target: CaLsb4
# Summary of the method: as §1
# [30] = molecular target: CaMyo5
# Summary of the method: as §1
# [31] = molecular target: CaNbp2
# Summary of the method: as §1
# [32] = molecular target: CaRvs167
# Summary of the method: as §1
# [33] = molecular target: CaRvs167-3
# Summary of the method: as §1
# [34] = molecular target: CaSho1
# Summary of the method: as §1
# [35] = molecular target: CaSla1-D1-D2
# Summary of the method: as §1
# [36] = molecular target: CaSla1-D3
# Summary of the method: as §1
# [37] = molecular target: ScAbp1
# Summary of the method: as §1
# [38] = molecular target: ScBbc1
# Summary of the method: as §1
# [39] = molecular target: ScBem1-D1
# Summary of the method: as §1
# [40] = molecular target: ScBzz1-D1
# Summary of the method: as §1
# [41] = molecular target: ScBzz1-D2
# Summary of the method: as §1
# [42] = molecular target: ScCyk3
# Summary of the method: as §1
# [43] = molecular target: ScFus1
# Summary of the method: as §1
# [44] = molecular target: ScHof1
# Summary of the method: as §1
# [45] = molecular target: ScHse1
# Summary of the method: as §1
# [46] = molecular target: ScLsb1
# Summary of the method: as §1
# [47] = molecular target: ScLsb2
# Summary of the method: as §1
# [48] = molecular target: ScLsb3
# Summary of the method: as §1
# [49] = molecular target: ScLsb4
# Summary of the method: as §1
# [50] = molecular target: ScMyo3
# Summary of the method: as §1
# [51] = molecular target: ScMyo5
# Summary of the method: as §1
# [52] = molecular target: ScNbp2
# Summary of the method: as §1
# [53] = molecular target: ScPex13
# Summary of the method: as §1
# [54] = molecular target: ScRvs167
# Summary of the method: as §1
# [55] = molecular target: ScSho1
# Summary of the method: as §1
# [56] = molecular target: ScSla1-D1-D2
# Summary of the method: as §1
# [57] = molecular target: ScSla1-D3
# Summary of the method: as §1
# [58] = molecular target: SpAbp1-D1
# Summary of the method: as §1
# [59] = molecular target: SpBbc1
# Summary of the method: as §1
# [60] = molecular target: SpBzz1-D1
# Summary of the method: as §1
# [61] = molecular target: SpBzz1-D2
# Summary of the method: as §1
# [62] = molecular target: SpCyk3
# Summary of the method: as §1
# [63] = molecular target: SpHof1
# Summary of the method: as §1
# [64] = molecular target: SpHof1-2
# Summary of the method: as §1
# [65] = molecular target: SpHof1-3
# Summary of the method: as §1
# [66] = molecular target: SpHse1
# Summary of the method: as §1
# [67] = molecular target: SpLsb1
# Summary of the method: as §1
# [68] = molecular target: SpLsb4
# Summary of the method: as §1
# [69] = molecular target: SpMyo1
# Summary of the method: as §1
# [70] = molecular target: SpNbp2
# Summary of the method: as §1
# [71] = molecular target: SpPex13
# Summary of the method: as §1
# [72] = molecular target: SpRvs167
# Summary of the method: as §1
# [73] = molecular target: SpSla1-D1-D2
# Summary of the method: as §1
# [74] = molecular target: SpSla1-D3
# Summary of the method: as §1
binder,measurement,setting,value
RTRRRPPPPPIPSTQ,SPOT peptide array binding signal intensity,[1],334
same,SPOT peptide array binding signal intensity,[2],531
same,SPOT peptide array binding signal intensity,[3],308
same,SPOT peptide array binding signal intensity,[4],3430
same,SPOT peptide array binding signal intensity,[5],1460
same,SPOT peptide array binding signal intensity,[6],2
same,SPOT peptide array binding signal intensity,[7],87
same,SPOT peptide array binding signal intensity,[8],256
same,SPOT peptide array binding signal intensity,[9],91
same,SPOT peptide array binding signal intensity,[10],370
same,SPOT peptide array binding signal intensity,[11],136
same,SPOT peptide array binding signal intensity,[12],339
same,SPOT peptide array binding signal intensity,[13],2690
same,SPOT peptide array binding signal intensity,[14],99.3
same,SPOT peptide array binding signal intensity,[15],27
same,SPOT peptide array binding signal intensity,[16],23
same,SPOT peptide array binding signal intensity,[17],735
same,SPOT peptide array binding signal intensity,[18],748
same,SPOT peptide array binding signal intensity,[19],1060
same,SPOT peptide array binding signal intensity,[20],965
same,SPOT peptide array binding signal intensity,[21],124
same,SPOT peptide array binding signal intensity,[22],7320
same,SPOT peptide array binding signal intensity,[23],4870
same,SPOT peptide array binding signal intensity,[24],53.5
same,SPOT peptide array binding signal intensity,[25],452
same,SPOT peptide array binding signal intensity,[26],0.5
same,SPOT peptide array binding signal intensity,[27],21
same,SPOT peptide array binding signal intensity,[28],1.25
same,SPOT peptide array binding signal intensity,[29],1170
same,SPOT peptide array binding signal intensity,[30],19.8
same,SPOT peptide array binding signal intensity,[31],1440
same,SPOT peptide array binding signal intensity,[32],111
same,SPOT peptide array binding signal intensity,[33],22.5
same,SPOT peptide array binding signal intensity,[34],98
same,SPOT peptide array binding signal intensity,[35],2100
same,SPOT peptide array binding signal intensity,[36],391
same,SPOT peptide array binding signal intensity,[37],114
same,SPOT peptide array binding signal intensity,[38],511
same,SPOT peptide array binding signal intensity,[39],13.5
same,SPOT peptide array binding signal intensity,[40],1990
same,SPOT peptide array binding signal intensity,[41],258
same,SPOT peptide array binding signal intensity,[42],19
same,SPOT peptide array binding signal intensity,[43],40.5
same,SPOT peptide array binding signal intensity,[44],2
same,SPOT peptide array binding signal intensity,[45],473
same,SPOT peptide array binding signal intensity,[46],492
same,SPOT peptide array binding signal intensity,[47],559
same,SPOT peptide array binding signal intensity,[48],2080
same,SPOT peptide array binding signal intensity,[49],258
same,SPOT peptide array binding signal intensity,[50],940
same,SPOT peptide array binding signal intensity,[51],1490
same,SPOT peptide array binding signal intensity,[52],3190
same,SPOT peptide array binding signal intensity,[53],318
same,SPOT peptide array binding signal intensity,[54],1430
same,SPOT peptide array binding signal intensity,[55],894
same,SPOT peptide array binding signal intensity,[56],3110
same,SPOT peptide array binding signal intensity,[57],883
same,SPOT peptide array binding signal intensity,[58],505
same,SPOT peptide array binding signal intensity,[59],85.8
same,SPOT peptide array binding signal intensity,[60],4250
same,SPOT peptide array binding signal intensity,[61],1520
same,SPOT peptide array binding signal intensity,[62],1
same,SPOT peptide array binding signal intensity,[63],361
same,SPOT peptide array binding signal intensity,[64],53.5
same,SPOT peptide array binding signal intensity,[65],340
same,SPOT peptide array binding signal intensity,[66],72.2
same,SPOT peptide array binding signal intensity,[67],370
same,SPOT peptide array binding signal intensity,[68],1730
same,SPOT peptide array binding signal intensity,[69],800
same,SPOT peptide array binding signal intensity,[70],29.5
same,SPOT peptide array binding signal intensity,[71],26.5
same,SPOT peptide array binding signal intensity,[72],1250
same,SPOT peptide array binding signal intensity,[73],907
same,SPOT peptide array binding signal intensity,[74],2.5
